Source: PubChem (National Center for Advancing Translational Sciences (NCATS))
Sm TGR inh: blocks Schistosoma mansoni thioredoxin glutathione reductase; purified TGR, DTNB reduction, TNB absorbance 405 nm; Potency, µM (doses to about 114 µM), usual class: inhibitors; 3% of 360,000 active; AID 485364; note: nearly all actives have a fitted effect of over 60% in size
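First, TGR (20 nM dispensed) and NADPH were mixed with compound. Second, a 15 min room-temperature incubation followed. Third, further NADPH and then DTNB were added to start the reaction. Finally, TNB absorbance was monitored kinetically.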
AmpC detergent: inhibitors of E. coli AmpC beta-lactamase with detergent; P00811; AmpC hydrolysis of nitrocefin, absorbance 480 nm, 0.01% Triton; Potency, µM (doses to about 114 µM), usual class: inhibitors; 0.041% of 370,000 active; note: nearly all actives have a fitted effect of over 25% in size
Target sequence (P00811 whole entry, looked up): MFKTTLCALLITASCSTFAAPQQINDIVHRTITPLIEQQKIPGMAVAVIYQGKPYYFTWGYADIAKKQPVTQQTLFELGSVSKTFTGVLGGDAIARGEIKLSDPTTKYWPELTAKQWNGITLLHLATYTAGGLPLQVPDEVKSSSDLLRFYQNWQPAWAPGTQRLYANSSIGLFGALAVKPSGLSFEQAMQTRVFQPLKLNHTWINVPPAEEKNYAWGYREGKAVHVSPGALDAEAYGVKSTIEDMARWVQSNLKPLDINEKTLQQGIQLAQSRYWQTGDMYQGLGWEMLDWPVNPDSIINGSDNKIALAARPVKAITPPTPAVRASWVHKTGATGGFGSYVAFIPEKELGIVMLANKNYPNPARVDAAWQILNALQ
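20 mM phosphate pH 7.0 + 0.01% (detergent screen) or 0.0001% Triton X-100; 5.3 nM AmpC reagent; cpd preinc 15 min RT; nitrocefin (800 uM stock) to start; A480 q20 s × 4 min; Activity was normalised to no-enzyme and no-compound control wells.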
SARS PLpro yeast: SARS-CoV PLP inhibition in yeast. S. cerevisiae expressing SARS-CoV PLpro, growth rescue. 0.19% of 330,000 active. Potency, µM (series often up to 32.9 µM), actives largely listed as activators; calls by dose curve; note: nearly all actives have a fitted effect of over 55% in size
Pf growth 48h: inhibits P. falciparum growth in the first generation, 48 h. P. falciparum luciferase growth in erythrocytes, 48 h. Potency, µM (highest dose often 28.7 µM), actives largely listed as inhibitors. 5.9% of 310,000 active
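Parasite viability was followed by luminescence of a genomically integrated firefly luciferase. Cultures held 0.1% parasitemia at 2% hematocrit (final), incubated under 5% CO2 at 37 C.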
AmpC no deterg: AmpC beta-lactamase inhibition without detergent. AmpC nitrocefin hydrolysis, absorbance 480 nm, 0.0001% Triton. AID 485341. Potency, µM (top dose mostly 57.1 µM), hits mostly inhibitors. P00811. 0.52% of 330,000 active; note: nearly all actives have a fitted effect of over 20% in size
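AmpC (5.3 nM in the dispensed reagent) in 20 mM phosphate pH 7.0 with 0.01% (detergent screen) or 0.0001% Triton X-100 was preincubated with compounds for 15 min at room temperature. Nitrocefin was then added from an 800 uM solution, and hydrolysis was followed at 480 nm.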
Pf growth 96h: P. falciparum growth inhibition at 96 hours | AID 504834 | P. falciparum luciferase reporter growth, 96 h | 6.9% of 320,000 active | Potency, µM (top dose mostly 28.7 µM), usual class: inhibitors
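Two-generation exposure (96 h) targets delayed-death phenotype. Reporter parasites carrying integrated firefly luciferase, in red cells at 2% hematocrit and 0.05% parasitemia final, kept at 37 C, 5% CO2; luminescence loss indicates inhibition.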
Numbers stand for hits; . = inactive; ? = inconclusive; / = no result shown; [ ] = remark or other dose. Hits are enriched below; roughly 12% of the tested compounds scored in any of these assays. Unless noted, calls come from the whole dose curve; as a rule, active = well fitted curve in the direction sought with a large enough effect; inconclusive = small, poorly fitted or top-dose-only effect, or another doubt; inactive = no such curve, though single readings can be large; an effect the other way counts as inactive or inconclusive.

SMILES	Sm TGR inh	AmpC detergent	SARS PLpro yeast	Pf growth 48h	AmpC no deterg	Pf growth 96h
O=C(c1cc(NC(=O)C23CC4CC(CC(C4)C2)C3)cc(NC(=O)C23CC4CC(CC(C4)C2)C3)c1)N1CCCCC1	.	.	.	1.9µM	.	1.5µM
Cc1oc2c(c1C(=O)O)C(=O)c1ccccc1C2=O	.	.	.	?	.	?
COC(=O)c1ccc(COC(=O)C(CCS(C)(=O)=O)N2C(=O)c3ccccc3C2=O)cc1 (stereo not given)	.	.	.	.	.	6.6µM
Cc1ccc(C)c(NC(=O)C(Cc2ccccc2)N2Cc3ccccc3C2=O)c1 (stereo not given)	.	.	/	/	/	/
COc1ccc(NC2CCN(C3CC(=O)N(c4ccc(F)c(Cl)c4)C3=O)CC2)cc1 (stereo not given)	11µM	.	.	.	.	.
CN(C)S(=O)(=O)c1cc(NC(=O)COC(=O)CCSc2ccc(Cl)cc2)ccc1Cl	.	.	.	.	.	?
CCN(CC)S(=O)(=O)c1ccc(/C=C/C(=O)Nc2ccc(F)cc2F)cc1	.	?	.	?	.	6.6µM
COc1ccc(C2C(C(=O)/C=C/c3ccco3)=C(O)C(=O)N2CCN2CCOCC2)cc1 (stereo not given)	14µM	?	.	?	.	.
CC(=O)Nc1ccc(Oc2ccc(S(=O)(=O)N3CCCC3)cn2)cc1	.	.	.	?	.	?
Cc1ccc(N=C2NC(=O)/C(=C\c3ccco3)S2)cc1	.	.	.	?	.	?
COc1cc(OC)c(S(=O)(=O)N2CCN(C(=O)c3ccccc3F)CC2)cc1NC(C)=O	.	.	.	.	.	.
COc1cc(NC(=O)c2ccc(-c3cccc([N+](=O)[O-])c3)o2)ccc1NC(=O)C(C)C	.	?	.	10.4µM	.	.
Cc1ccccc1-c1nc(CS(=O)(=O)CC(=O)NCCCN2CCCC2=O)c(C)o1	20µM	.	.	.	.	.
O=C(N/N=C/c1ccc[nH]1)c1ccc(COc2cccc3cccnc23)cc1	.	.	.	10µM	.[2.29 µM]	?
CCn1cc(C(=O)NCc2ccco2)c(=O)c2cc(S(=O)(=O)N3CCCCCC3)ccc21	?	.	?	?	.	.
O=C(Nn1cnnc1)c1ccc(Cl)cc1	.	?	.	.	.	.
Cc1ccc(-c2[nH]n3c(=O)c4c(nc3c2C)CCCC4)cc1	.	.	.	0.046µM	.	.
Cc1cc(Cl)ccc1OCC(=O)N(Cc1ccc(N(C)C)cc1)CC1CCCO1 (stereo not given)	.	.	/	/	/	/
CCCCN(CCCC)C(=O)CN(C)S(=O)(=O)c1ccc2c(c1)c(=O)n(C)c(=O)n2C	.	.	/	/	/	/
Cc1nnsc1C(=O)Nc1cc(Cl)ccc1Cl	.	.	.	.	.	.
CC(C)OCCCNC(=O)Nc1cccc2ccccc12	.	.	.	.	.	.
Cc1ccc(C2C=NN(c3ccccc3)C2=O)cc1 (stereo not given)	.	.	.	6.6µM	.	?
Cc1c(NC(=O)CN2CCN(c3ccccc3)CC2)c(=O)n(-c2ccccc2)n1C	.	.	.	.	.	.
CC(C)N1CCN(c2ccc(S(=O)(=O)N3CCOCC3)cn2)CC1	.	.	.	.	.	?
Oc1ccc(N=Cc2cc(Br)c(N3CCOCC3)o2)cc1	17.8µM	.	.	.	.	.
SMILES	Sm TGR inh	AmpC detergent	SARS PLpro yeast	Pf growth 48h	AmpC no deterg	Pf growth 96h
COc1ccccc1-c1cc(C(=O)N2CCN(c3ccc(F)cc3)CC2)no1	.	?	.	.	.	8.28µM
COc1ccc(-c2cc(C)no2)cc1S(=O)(=O)N1CC(C)Oc2ccccc21 (stereo not given)	.	.	/	/	/	/
Cn1cnnc1SCC(=O)N1N=C(c2ccc(Cl)cc2)CC1c1ccco1 (stereo not given)	31.6µM	.	.	.	.	.
O=C(COc1cccc(F)c1)NNC(=O)Cc1ccc(S(=O)(=O)N2CCOCC2)s1	.	.	.	?	.	?
CCc1ccc(C2c3c(-c4ccccc4)n[nH]c3C(=O)N2c2ccc(C(=O)O)cc2)cc1 (stereo not given)	.	.	/	/	/	/
CCOC(=O)C1=C(C)NC2=C(C(=O)CCC2)C1c1cccnc1 (stereo not given)	.	.	.	.	.	/
Cc1cccc(NC(=S)NC2CC3CCCC(C2)N3Cc2cccs2)c1C (stereo not given)	.	?	.	?	.	5.86µM
Cc1nc2c(oc3ccccc32)c(=O)o1	11µM	.	.	?	.	/
Cc1cccc(NC(=O)CSc2nc(=O)n(Cc3ccco3)c3c2CCC3)c1C	.	.	/	/	/	/
C=CCOc1cccc(C2C(C(=O)c3ccco3)=C(O)C(=O)N2Cc2ccncc2)c1 (stereo not given)	44.7µM	.	.	.	.	.
CCCCn1c(N)c(N(CC(C)C)C(=O)c2ccc(-c3ccc(C(C)=O)cc3)o2)c(=O)[nH]c1=O	.	.	.	.	.	.
COc1ccc(N(CC(=O)NCCSCc2ccco2)S(=O)(=O)c2ccccc2)cc1Cl	17.8µM	.	.	11.7µM	.	?
Clc1ccc2oc(-c3ccccc3)cc(=NCCCN3CCOCC3)c2c1	.	.	.	4.7µM	.	?
COc1ccc(OC)c(C2c3[nH]c4ccccc4c3C[C@H]3C(=O)N(C4CC4)CC(=O)N23)c1 (stereo not given in full)	.	.	.	?	.	?
C=CCN(CC=C)S(=O)(=O)c1ccc(C(=O)Nc2nnc(CSC)o2)cc1	.	.	.	12µM	.	?
C/C(N)=C(/C#N)C(=O)CSc1nc2scc(-c3ccc(F)cc3)c2c(=O)n1C	.	.	.	.	.	?
CN(C(=O)CC(=O)Nc1ccc2nc3n(c(=O)c2c1)CCCCC3)c1ccccc1F	.	.	/	/	/	/
COc1ccc(-c2ccc3c(c2)c(-c2cccs2)c(-c2cc(OC)cc(OC)c2)n3C)cc1	.	.	.	2.6µM	.	?
COc1ccccc1C(=O)N1CCN(c2nc3cc(C)c(C)cc3cc2C#N)CC1	.	?	.	?	.	10.4µM
Cc1nc2cc(N3CCCCC3)c(NC(=O)c3cccnc3)cc2c(=O)n1Cc1ccccc1	.	?	.	2.9µM	.	/
COc1ccc(NC(=O)C(C)N2Cc3ccccc3C2=O)cc1OC (stereo not given)	.	.	/	/	/	/
COC(=O)/C(=C/c1ccco1)NC(=O)c1ccc(Br)o1	22µM	.	.	.[5.75 µM]	.	.[5.75 µM]
CCc1ccc(NC(=O)c2cccc(NC3=NC4CS(=O)(=O)CC4S3)c2)cc1 (stereo not given)	.	.	.	.	.	.
Cc1cc(NC(=O)c2cc(C(C)C)on2)no1	.	.	.	.	.	?
